Data reported in PubChem BioAssay AID1053126 (Broad Institute, 2014).
Entries with a potency or affinity are not part of this list. Activity calls are given as the source filed them.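 How the source made its calls: active means cell killing with a fitted half-effect concentration at or below twice the top valid dose; inconclusive means flat curve with 30 to 70 percent drop, or poor fit; inactive means the rest.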

Assay: viability loss in HEK293T kidney cells – cell-based, ATP luminescence, cherry-pick, set 6, cytotoxicity control, dose response (AID 1053126)
Details: CellTiter-Glo ATP luminescence, 72 h; series mostly up to 26 µM

SMILES	outcome
CCN(CC)c1ccc2cc(C#N)c(=O)oc2c1	inactive
COc1ccc(Cn2nnnc2C(CC(C)C)N2CCC(C(N)=O)CC2)cc1 (stereo not drawn)	inactive
CC(=O)N=c1c(C#N)cc2c(=O)n3ccccc3nc2n1CCCOC(C)C	inactive
CCOC(=O)c1cc2c(=O)n3ccccc3nc2n(Cc2ccc(Cl)cc2)c1=N	inactive
COc1ccc(C(=O)c2sc3nc(-c4ccc(OC)cc4)ccc3c2N)cc1	inactive
Cc1oc(/N=C/c2ccc(O)cc2O)c(C#N)c1C	inactive
Nc1ccc2nc(-c3ccccc3)cnc2c1	inactive
COc1ccc(C(=O)Oc2cc(N)n(S(=O)(=O)c3ccccc3)n2)cc1	inactive
COc1ccccc1C1C2=C(CC(C)(C)CC2=O)N(CC(=O)O)C2=C1C(=O)CC(C)(C)C2	inactive
COCCCOc1cc(NCc2ccccc2)c2ncn(C(C)C)c2c1	inactive
CCc1nc(SCC(=O)c2ccccc2)c2ccccc2n1	inactive
N=c1c(C(=O)NCC2CCCO2)cc2c(=O)n3ccccc3nc2n1Cc1ccc(Cl)cc1 (stereo not drawn)	inactive
CCOC(=O)c1cc(-c2ccccc2)sc1NC(=O)CSc1nnc(N)s1	inactive
COc1ccc(C2C3=C(CC(C)(C)CC3=O)N(C)C3=C2C(=O)CC(C)(C)C3)cc1	inactive
O=C(NS(=O)(=O)c1ccc(Cl)s1)c1ccccc1	inactive
CCCCN(CCCC)CC(O)Cn1c2ccccc2c(=O)c2ccccc21 (stereo not drawn)	inactive
CCOC(=O)c1oc2c(CN3CCN(CCO)CC3)c(O)c(CC)cc2c(=O)c1-c1nc2ccccc2s1	inactive
COc1ccc(CCNC(=O)c2cc(S(=O)(=O)N3CCCCC3)c[nH]2)cc1OC	inactive
CCOC(=O)C1CCCN(CCCc2ccccc2)C1 (stereo not drawn)	inactive

SMILES	outcome
O=C(NNc1cc(N2CCCC2)nc(N2CCCC2)n1)c1ccc([N+](=O)[O-])cc1	inactive
CCNc1nc2nc3ccc(C)cn3c(=O)c2cc1C(=O)NCC1CCCO1 (stereo not drawn)	inactive
COCc1cc(C)nc(SCC(=O)Oc2ccc(Cl)cc2)c1C#N	inactive
CCCN1CCc2c(sc(NC(=O)C3CCN(S(=O)(=O)c4cccs4)CC3)c2C(N)=O)C1	inactive
N=c1oc2cc(O)ccc2cc1C(=O)Nc1nc2ccccc2s1	inactive
COc1cc(C(=O)OCC(C)=O)cc(NC(=O)c2ccco2)c1OC	inactive
Cc1c(Nc2c3ccccc3nc3ccccc23)c(=O)n(-c2ccccc2)n1C	inactive
CCCCN1C=C(C(=O)OC)C(c2ccccc2Cl)C(C(=O)OC)=C1	inactive
O=c1[nH]c2ccccc2nc1/C=C/c1ccccc1	inactive
CN(C)/C=C/C(=O)c1c(F)cccc1F	inactive
Clc1ccccc1C1=CC(c2ccco2)n2ncnc2N1 (stereo not drawn)	inactive
CCOC(=O)c1cc2c(=O)n3cccc(C)c3nc2n(CC(C)C)c1=NC(=O)c1ccco1	inactive
CCOc1ccc2nc(NCCNC(=O)CC)c(C#N)cc2c1	inactive
Cc1ccc(-c2nc3ccsc3c(=O)[nH]2)cc1	inactive
Cc1cccn2c(=O)c3cc(C(=O)NCCN4CCOCC4)c(=N)n(CCc4ccccc4)c3nc12	inactive
CCOC(=O)C1=CN(CC2CCCO2)C=C(C(=O)OCC)C1c1ccccc1C(F)(F)F (stereo not drawn)	inactive
Cc1cc(C)nc(SCC(=O)Nc2ccc(S(=O)(=O)Nc3onc(C)c3C)cc2)n1	inactive
O=C(C1=NN(c2ccccc2)C2C(=O)N(c3ccccc3)C(=O)C12)c1ccccc1 (stereo not drawn)	inactive
O=C(CCc1c[nH]c2ccccc12)OCC(=O)c1ccccc1	inactive
